Drawing on PubChem BioAssay AID1053 (University of Pittsburgh Molecular Library Screening Center, 2008), this text covers inhibition for 23 compounds.

“And” between values parts separate entries of the source, which are not always exact repeats. Equal values may be shown once. Unmarked numbers belong to inactive results. The rule behind the calls is not given here.

Sequence of Serine/threonine-protein kinase PLK1 (Homo sapiens) (P53350 whole entry, looked up, the tested form may be a part): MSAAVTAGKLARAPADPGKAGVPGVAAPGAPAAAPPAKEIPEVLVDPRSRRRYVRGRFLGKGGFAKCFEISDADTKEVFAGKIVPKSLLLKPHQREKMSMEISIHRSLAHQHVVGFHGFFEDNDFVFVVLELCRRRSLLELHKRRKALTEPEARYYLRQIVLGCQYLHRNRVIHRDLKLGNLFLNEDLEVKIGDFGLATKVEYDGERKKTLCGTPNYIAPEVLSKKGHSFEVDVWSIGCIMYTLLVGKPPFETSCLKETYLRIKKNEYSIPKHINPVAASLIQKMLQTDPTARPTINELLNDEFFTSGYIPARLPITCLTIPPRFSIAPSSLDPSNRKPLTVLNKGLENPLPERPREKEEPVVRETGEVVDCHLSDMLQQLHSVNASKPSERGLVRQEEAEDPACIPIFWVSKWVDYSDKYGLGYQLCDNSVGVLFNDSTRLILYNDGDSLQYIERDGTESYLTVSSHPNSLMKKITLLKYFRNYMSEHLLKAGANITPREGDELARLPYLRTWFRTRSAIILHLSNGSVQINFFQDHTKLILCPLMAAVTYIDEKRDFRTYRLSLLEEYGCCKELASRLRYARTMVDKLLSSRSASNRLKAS

This assay concerns the target Serine/threonine-protein kinase PLK1 (Homo sapiens) (UniProt P53350). Description: Plk1 polo box domain binding inhibitors, SAR follow-up, biochemical, fluorescence polarization, purchased analogs (AID 1053). As to conditions: Plk1 PBD fluorescence polarization peptide binding; at 20 µM; active compounds read high.
`Cc1cc(-n2c(C)cc(C=C3C(=O)NC(=O)NC3=O)c2C)ccc1I`: the inhibition is -48.2%.

For `CCn1nc(-c2cccc(Cl)c2)nc2c(=O)n(C)c(=O)nc1-2`, the inhibition was -5.43% and -17.8%.

Regarding `Cn1nc(-c2ccc(C(F)(F)F)cc2)nc2c(=O)n(C)c(=O)nc1-2`, the inhibition is 13.6% and 30.2%.

For `Cc1ccccc1-c1nnc2[nH]c(=O)n(C)c(=O)c2n1`, the inhibition was -8.49% and -8.27%.

On to `CC(=O)N(/N=C1\Sc2ccccc2C1=O)c1ccc(C)cc1C`, for which the inhibition is 29.2%.

Regarding `CC(=O)N(/C=C1\Sc2ccccc2C1=O)c1cccc(C)c1`, the inhibition was -111%.

For `Cn1c(=O)[nH]c2nnc(-c3ccc(F)cc3)nc2c1=O`, the inhibition is -42.3%.

On to `COc1ccccc1N(/C=C1\Sc2ccccc2C1=O)C(C)=O`, for which the inhibition was -288% and -274%.

For `Cn1nc(-c2ccc(F)cc2)nc2c(=O)n(C)c(=O)nc1-2`, the inhibition is 3.86%.

As for `O=c1[nH]c(=O)c2nc(-c3ccc(Cl)cc3)cnc2[nH]1`, the inhibition was -45.5%.

Take `CC(=O)c1ccc(N(CN2C(=O)c3ccc([N+](=O)[O-])cc3C2=O)C(C)=O)cc1`: the inhibition was -32.8%.

In the case of `O=c1cc[nH]c2cc(N3CCOCC3)c(F)cc12`, the inhibition was -49%.

With `Cn1c(=O)[nH]c2nnc(-c3ccccc3)nc2c1=O`, the inhibition is -31%.

On to `CCN(CC)CCOC(=O)c1ccc(NC(=O)c2cc(OC)c(OC)cc2OC)cc1`, for which the inhibition was -46.3%.

In the case of `COc1ccc(C(=O)COC(=O)c2ccc(NC(=O)c3ccccc3)cc2)cc1`, the inhibition was 40.3%.

On to `Cn1c(=O)c2nc(-c3ccccc3)c(-c3ccccc3)nc2n(C)c1=O`, for which the inhibition is -30.5%.

Take `CC(=O)N(CN1C(=O)c2ccccc2C1=O)c1ccc(I)cc1`: the inhibition is -50.3% and -70.1%.

Take `CC(=O)N(CN1C(=O)c2ccccc2C1=O)c1ccc(Br)cc1`: the inhibition was -29.4%.

For the compound `O=C1NC(=O)C(=Cc2ccccc2OCCOc2ccccc2)C(=O)N1`, the inhibition is -20.6%.

With `COc1ccc(N(CN2C(=O)c3ccccc3C2=O)C(C)=O)cc1`, the inhibition is -43.9% and -51.6%.

With `CC(=O)N(CN1C(=O)c2ccccc2C1=O)c1ccc(F)cc1`, the inhibition was -46.9%.

Turning to `CCOC(=O)c1ccc(NC(=O)C2C3C=CC(C3)C2(C)C(=O)O)cc1` (stereo not drawn), the inhibition is -56.5%.

In the case of `CC(=O)Oc1c(Cl)c(N2CCOCC2)c(OC(C)=O)c2ccccc12`, the inhibition was -39.3%.

One may read the inhibition as the relative decrease from the control value, in per cent.
